Data: PubChem BioAssay (EPA / NIEHS)
Results filed as inconclusive are left out. The source made the active and inactive calls. The calls were made as follows, unless noted: active = hit-call score of the fitted dose curve at least 0.9, where 1 is the maximum; inactive = score below 0.9.

Experiments:
[1] = ATG_CRE_CIS: Attagene CIS-FACTORIAL HepG2 Assay for human cAMP Responsive Element (CRE) binding protein 3 (AID 2282926); conditions: HepG2 CRE cis-reporter, Attagene multiplexed mRNA; actives raise or lower the signal
Procedure, shortened: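 Induced reporter mRNA from a CRE cis element, measured in HepG2 among many multiplexed units at 24 h. Detection used RT-PCR plus capillary electrophoresis of fluorescent fragments; DMSO served as negative control.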

[2] = ATG_DR4_LXR_CIS: Attagene CIS-FACTORIAL HepG2 Assay for human Liver X Receptor (LXR), DR4 submotif (AID 2282929); conditions: HepG2 Attagene DR4 cis-reporter, mRNA transcription; actives raise or lower the signal
Procedure, shortened: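 Cells were transfected with multiple reporter transcription units, exposed to chemicals for 24 hours, then lysed for RNA. Reporter mRNA induction was measured by RT-PCR with capillary electrophoresis detection and fitted in both directions relative to DMSO.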

[3] = target: Transcription factor E2F1 (Homo sapiens) (UniProt Q01094); assay: ATG_E2F_CIS: Attagene CIS-FACTORIAL HepG2 Assay for human E2F Transcription Factor 1 (AID 2282935); conditions: HepG2 Attagene cis-reporter, E2F reporter RNA transcripts; actives raise or lower the signal
Sequence of Transcription factor E2F1 (Homo sapiens) (Q01094 whole entry, looked up): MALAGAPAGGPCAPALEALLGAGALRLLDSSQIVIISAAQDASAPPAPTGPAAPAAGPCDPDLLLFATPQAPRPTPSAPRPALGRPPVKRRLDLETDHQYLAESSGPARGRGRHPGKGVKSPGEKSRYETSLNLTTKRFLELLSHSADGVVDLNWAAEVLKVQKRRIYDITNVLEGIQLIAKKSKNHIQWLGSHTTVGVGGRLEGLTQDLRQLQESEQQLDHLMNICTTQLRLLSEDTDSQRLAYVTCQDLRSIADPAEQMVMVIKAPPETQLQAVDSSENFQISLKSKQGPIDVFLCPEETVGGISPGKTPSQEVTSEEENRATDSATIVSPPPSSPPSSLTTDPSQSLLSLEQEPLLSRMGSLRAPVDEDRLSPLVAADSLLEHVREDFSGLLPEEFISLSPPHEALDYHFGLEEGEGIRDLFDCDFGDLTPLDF
Procedure, shortened: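 Liver-derived HepG2 cells expressing transfected promoter-driven reporter units received test chemical for 24 hours. Signal gains or losses were fitted bidirectionally against DMSO.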

[4] = ATG_GLI_CIS: Attagene CIS-FACTORIAL HepG2 Assay for human Zinc Finger Protein GLI1 (AID 2282945); conditions: HepG2, Attagene cis-factorial reporter mRNA, GLI element; actives raise or lower the signal
Procedure, shortened: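 Transiently transfected HepG2 cells report endogenous transcription factor activity via cis-element-driven reporter units. After 24 h compound exposure, reporter mRNA was measured by RT-PCR with capillary electrophoresis; bidirectional fitting against DMSO baseline.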

[5] = ATG_GRE_CIS: Attagene CIS-FACTORIAL HepG2 Assay for human Glucocorticoid Response Elements (GRE) (AID 2282947); conditions: HepG2 GRE cis-reporter, Attagene multiplex mRNA; actives raise or lower the signal
Procedure, shortened: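 Fluorescence intensity of reporter-specific cDNA fragments, separated by capillary electrophoresis, provides the signal. Constructs carry cis-regulating promoters in transiently transfected HepG2 liver cells; 24 h incubation; fitting is bidirectional against DMSO.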

[6] = target: Hypoxia-inducible factor 1-alpha (Homo sapiens) (UniProt Q16665); assay: ATG_HIF1a_CIS: Attagene CIS-FACTORIAL HepG2 Assay for human Hypoxia Inducible Factor 1 (HIF1A) (AID 2282951); conditions: HepG2 Attagene cis-factorial HIF1a reporter transcription; actives raise or lower the signal
Sequence of Hypoxia-inducible factor 1-alpha (Homo sapiens) (Q16665 whole entry, looked up): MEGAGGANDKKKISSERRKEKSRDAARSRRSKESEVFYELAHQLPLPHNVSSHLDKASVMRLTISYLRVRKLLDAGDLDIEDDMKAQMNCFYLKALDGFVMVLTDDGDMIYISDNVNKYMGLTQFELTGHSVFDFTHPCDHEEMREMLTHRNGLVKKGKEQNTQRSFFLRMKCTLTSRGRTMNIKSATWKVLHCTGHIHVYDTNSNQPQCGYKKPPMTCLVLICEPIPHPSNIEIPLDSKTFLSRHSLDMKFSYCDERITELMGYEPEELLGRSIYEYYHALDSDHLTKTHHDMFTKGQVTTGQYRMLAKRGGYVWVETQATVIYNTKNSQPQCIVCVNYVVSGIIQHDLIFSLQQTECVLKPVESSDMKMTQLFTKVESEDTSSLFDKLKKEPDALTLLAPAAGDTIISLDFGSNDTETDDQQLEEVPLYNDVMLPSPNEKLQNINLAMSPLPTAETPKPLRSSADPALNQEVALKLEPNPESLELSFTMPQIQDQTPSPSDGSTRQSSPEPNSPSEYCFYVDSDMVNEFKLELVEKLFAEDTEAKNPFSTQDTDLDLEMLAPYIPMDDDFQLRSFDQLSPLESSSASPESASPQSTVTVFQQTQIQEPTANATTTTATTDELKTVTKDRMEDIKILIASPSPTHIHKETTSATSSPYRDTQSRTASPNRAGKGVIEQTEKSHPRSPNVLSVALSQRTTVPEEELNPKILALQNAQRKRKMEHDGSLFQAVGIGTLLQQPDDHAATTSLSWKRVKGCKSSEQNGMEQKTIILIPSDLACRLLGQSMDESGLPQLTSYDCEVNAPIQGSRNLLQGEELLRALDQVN
Procedure, shortened: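 Measures endogenous transcription-factor activity through cis-regulated reporter mRNA in HepG2. Cells dosed 24 h; transcripts quantified by RT-PCR with 6-FAM-labelled products separated by capillary electrophoresis; DMSO serves as negative control.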

[7] = target: Hepatocyte nuclear factor 6 (Homo sapiens) (UniProt Q9UBC0); assay: ATG_HNF6_CIS: Attagene CIS-FACTORIAL HepG2 Assay for human Hepatocyte Nuclear Factor 6 (HNF6) (AID 2282952); conditions: HepG2 Attagene cis-factorial HNF6 reporter transcription; actives raise or lower the signal
Sequence of Hepatocyte nuclear factor 6 (Homo sapiens) (Q9UBC0 whole entry, looked up, the tested form may be a part): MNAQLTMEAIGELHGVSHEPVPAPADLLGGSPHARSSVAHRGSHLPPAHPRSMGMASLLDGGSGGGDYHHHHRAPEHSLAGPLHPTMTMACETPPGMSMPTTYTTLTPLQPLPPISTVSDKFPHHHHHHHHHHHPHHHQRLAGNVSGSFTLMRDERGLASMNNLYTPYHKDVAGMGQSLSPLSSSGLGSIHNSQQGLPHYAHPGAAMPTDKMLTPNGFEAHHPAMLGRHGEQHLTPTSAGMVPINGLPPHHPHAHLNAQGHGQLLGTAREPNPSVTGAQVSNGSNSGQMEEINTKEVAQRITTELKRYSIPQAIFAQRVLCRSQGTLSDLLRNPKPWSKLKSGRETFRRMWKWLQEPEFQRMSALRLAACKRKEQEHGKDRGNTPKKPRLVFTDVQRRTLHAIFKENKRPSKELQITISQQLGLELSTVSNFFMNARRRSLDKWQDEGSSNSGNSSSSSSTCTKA
Procedure, shortened: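 First, HepG2 cells were transfected with the multiplexed cis reporter library and dosed with chemical for 24 h. Next, RNA was reverse-transcribed, PCR-amplified and fluorescently labelled. Finally, HpaI-digested fragments were read by capillary electrophoresis.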

[8] = target: Heat shock factor protein 1 (Homo sapiens) (UniProt Q00613); assay: ATG_HSE_CIS: Attagene CIS-FACTORIAL HepG2 Assay for human Heat Shock Transcription Factor 1 (HSE) (AID 2282953); conditions: HepG2 HSE cis-reporter, Attagene RNA transcription; actives raise or lower the signal
Sequence of Heat shock factor protein 1 (Homo sapiens) (Q00613 whole entry, looked up, the tested form may be a part): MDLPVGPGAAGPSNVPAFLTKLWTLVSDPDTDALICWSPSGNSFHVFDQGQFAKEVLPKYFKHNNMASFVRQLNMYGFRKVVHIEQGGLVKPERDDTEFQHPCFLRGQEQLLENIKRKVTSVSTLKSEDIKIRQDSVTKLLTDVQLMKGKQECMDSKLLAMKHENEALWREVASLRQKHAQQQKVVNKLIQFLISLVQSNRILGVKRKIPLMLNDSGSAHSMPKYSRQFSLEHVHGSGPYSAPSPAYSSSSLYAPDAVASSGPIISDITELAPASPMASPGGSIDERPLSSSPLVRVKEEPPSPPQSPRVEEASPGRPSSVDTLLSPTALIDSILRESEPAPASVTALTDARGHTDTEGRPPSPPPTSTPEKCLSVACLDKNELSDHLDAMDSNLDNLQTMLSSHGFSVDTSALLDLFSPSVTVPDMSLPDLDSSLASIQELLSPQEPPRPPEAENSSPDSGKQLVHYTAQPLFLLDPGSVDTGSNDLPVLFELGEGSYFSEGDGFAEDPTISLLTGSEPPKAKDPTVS
Procedure, shortened: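 Endogenous transcription factor activity captured via cis-promoter reporter units transfected into HepG2; treatment lasted 24 h. Fluorescence intensity of reporter fragments analysed with bidirectional curve fitting, DMSO baseline.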

[9] = ATG_TA_CIS: Attagene CIS-FACTORIAL HepG2 Assay for human TA Basal Promoter (AID 2282964); conditions: HepG2 Attagene CIS-factorial TA basal promoter reporter; actives raise or lower the signal
Procedure, shortened: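 Fluorescence from labelled RT-PCR reporter fragments, separated by capillary electrophoresis, gives the signal. Cells: HepG2 transiently carrying multiple reporter units, 24 h chemical dosing. Gain or loss relative to DMSO.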

[10] = ATG_TCF_b_cat_CIS: Attagene CIS-FACTORIAL HepG2 Assay for human T-Cell-Factor with beta-catenin (TCF/b-cat) (AID 2282965); conditions: HepG2 TCF/beta-catenin cis-reporter transcription, actives raise or lower the signal
Procedure, shortened: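 HepG2 cells transiently transfected with cis-promoter-driven multiplexed reporter units; reporter mRNA measured 24 h after dosing by RT-PCR, FAM labelling, HpaI digestion and capillary electrophoresis. Bidirectional fitting relative to DMSO baseline.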

[11] = target: Transcriptional activator Myb (Homo sapiens) (UniProt P10242); assay: ATG_Myb_CIS: Attagene CIS-FACTORIAL HepG2 Assay for human Myeloblastosis (Myb) Proto-Oncogene Transcription Factor (AID 2282986); conditions: HepG2 Attagene CIS-FACTORIAL Myb reporter transcription; actives raise or lower the signal
Sequence of Transcriptional activator Myb (Homo sapiens) (P10242 whole entry, looked up): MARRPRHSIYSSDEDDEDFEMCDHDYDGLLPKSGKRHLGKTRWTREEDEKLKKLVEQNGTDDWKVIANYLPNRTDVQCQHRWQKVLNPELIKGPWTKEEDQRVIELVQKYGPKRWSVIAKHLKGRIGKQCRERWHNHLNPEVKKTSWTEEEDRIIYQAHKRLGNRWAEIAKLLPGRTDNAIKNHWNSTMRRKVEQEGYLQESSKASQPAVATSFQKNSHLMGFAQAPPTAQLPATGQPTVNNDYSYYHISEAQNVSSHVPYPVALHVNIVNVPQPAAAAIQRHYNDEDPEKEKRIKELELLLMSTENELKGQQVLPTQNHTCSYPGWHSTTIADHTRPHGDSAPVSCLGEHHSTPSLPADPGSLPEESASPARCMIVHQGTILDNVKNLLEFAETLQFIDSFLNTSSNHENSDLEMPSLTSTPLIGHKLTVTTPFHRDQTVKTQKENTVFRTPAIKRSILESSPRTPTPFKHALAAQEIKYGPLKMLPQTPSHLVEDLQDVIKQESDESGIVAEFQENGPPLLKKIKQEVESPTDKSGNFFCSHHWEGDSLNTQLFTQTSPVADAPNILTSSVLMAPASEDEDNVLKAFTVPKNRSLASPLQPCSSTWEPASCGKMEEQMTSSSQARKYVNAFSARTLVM
Procedure, shortened: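 Steps: transfect HepG2 with cis-regulated reporter units; dose with chemical for 24 h; isolate RNA, reverse-transcribe, PCR-amplify and FAM-label reporter sequences; digest with HpaI; resolve by capillary electrophoresis. Activity fitted in both directions relative to DMSO.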

[12] = target: Nuclear respiratory factor 1 (Homo sapiens) (UniProt Q16656); assay: ATG_NRF1_CIS: Attagene CIS-FACTORIAL HepG2 Assay for human Nuclear Respiratory Factor 1 (NRF1) Orphan Gene (AID 2282987); conditions: HepG2 NRF1 cis-element reporter, Attagene multiplex; actives raise or lower the signal
Sequence of Nuclear respiratory factor 1 (Homo sapiens) (Q16656 whole entry, looked up, the tested form may be a part): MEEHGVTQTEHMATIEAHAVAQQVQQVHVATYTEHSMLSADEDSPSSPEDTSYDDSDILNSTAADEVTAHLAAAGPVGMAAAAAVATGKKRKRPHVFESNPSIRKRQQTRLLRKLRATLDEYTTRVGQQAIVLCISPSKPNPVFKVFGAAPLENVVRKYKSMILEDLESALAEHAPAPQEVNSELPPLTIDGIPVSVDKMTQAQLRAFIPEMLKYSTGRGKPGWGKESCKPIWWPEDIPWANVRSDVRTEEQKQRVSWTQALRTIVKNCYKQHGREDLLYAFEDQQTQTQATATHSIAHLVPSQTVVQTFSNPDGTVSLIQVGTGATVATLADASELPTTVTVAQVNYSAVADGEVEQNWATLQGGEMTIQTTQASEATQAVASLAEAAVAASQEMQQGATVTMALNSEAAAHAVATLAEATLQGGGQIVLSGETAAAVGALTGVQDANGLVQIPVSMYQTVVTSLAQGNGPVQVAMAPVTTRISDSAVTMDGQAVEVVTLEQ
Procedure, shortened: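 Fluorescence intensity of labelled reporter cDNA fragments, resolved by capillary electrophoresis, served as readout for NRF1 cis-element activity. Transiently transfected HepG2 cells were dosed for 24 hours; activity in either direction was fitted against DMSO negative control.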

[13] = ATG_NFI_CIS: Attagene CIS-FACTORIAL HepG2 Assay for human Nuclear Factor I (NFI) (AID 2282989); conditions: HepG2 cis-regulatory reporter, NFI response element transcription; actives raise or lower the signal
Procedure, shortened: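 Cells: human liver HepG2, transiently transfected with promoter-regulated reporter transcription units. Exposure 24 h. Detection: fluorescent RT-PCR products separated by capillary electrophoresis, normalised to DMSO negative control.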

[14] = target: Myc proto-oncogene protein (Homo sapiens) (UniProt P01106); assay: ATG_Myc_CIS: Attagene CIS-FACTORIAL HepG2 Assay for human Myelocytomatosis (Myc) Proto-Oncogene Transcription Factor (AID 2282990); conditions: HepG2, Attagene cis-reporter transcription factor activity; actives raise or lower the signal
Sequence of Myc proto-oncogene protein (Homo sapiens) (P01106 whole entry, looked up): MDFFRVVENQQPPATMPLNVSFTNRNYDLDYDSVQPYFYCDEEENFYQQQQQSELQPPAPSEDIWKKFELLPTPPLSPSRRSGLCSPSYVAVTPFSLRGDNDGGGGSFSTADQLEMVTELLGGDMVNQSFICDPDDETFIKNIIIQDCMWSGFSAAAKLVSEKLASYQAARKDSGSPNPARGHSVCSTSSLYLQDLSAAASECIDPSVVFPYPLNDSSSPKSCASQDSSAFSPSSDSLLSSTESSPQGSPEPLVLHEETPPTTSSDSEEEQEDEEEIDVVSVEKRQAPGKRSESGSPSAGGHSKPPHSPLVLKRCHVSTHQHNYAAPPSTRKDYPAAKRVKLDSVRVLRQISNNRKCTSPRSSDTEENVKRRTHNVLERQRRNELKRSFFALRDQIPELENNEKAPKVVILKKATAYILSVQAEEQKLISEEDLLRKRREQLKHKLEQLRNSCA
Procedure, shortened: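 Transiently transfected HepG2 cells bearing cis-promoter reporter units for endogenous transcription factors; 24 h exposure. Reporter mRNA measured by RT-PCR, 6-FAM primer extension, HpaI cut and capillary electrophoresis; bidirectional fit relative to DMSO.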

[15] = ATG_NRF2_ARE_CIS: Attagene CIS-FACTORIAL HepG2 Assay for human Nuclear Factor Erythroid 2 Related Factor 2 (NFR2) response to Antioxidant Response Elements (ARE) (AID 2282992); conditions: HepG2 Attagene ARE/NRF2 reporter, transcription factor activity; actives raise or lower the signal;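 as to AC50: reporter mRNA level measured by RT-PCR and capillary electrophoresis fluorescence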
Procedure, shortened: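 Fluorescence intensity of reporter-specific cDNA fragments, separated by capillary electrophoresis, reflects mRNA induction in transfected HepG2 cells at 24 h. Activity is fitted bidirectionally, DMSO serving as baseline.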

[16] = ATG_Oct_MLP_CIS: Attagene CIS-FACTORIAL HepG2 Assay for human Octamer-Binding Transcription Factor (Oct) (AID 2282993); conditions: HepG2 Attagene cis-factorial Oct reporter, mRNA; actives raise or lower the signal
Procedure, shortened: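 HepG2, transient MRTU transfection, cis promoter elements; 24 h dosing; RT-PCR/CE fluorescence read-out of reporter mRNA; fit both directions vs DMSO.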

[17] = target: Cellular tumor antigen p53 (Homo sapiens) (UniProt P04637); assay: ATG_p53_CIS: Attagene CIS-FACTORIAL HepG2 Assay for human p53 Transcription Factor (AID 2282994); conditions: HepG2 p53 cis-element reporter, Attagene mRNA; actives raise or lower the signal
Sequence of Cellular tumor antigen p53 (Homo sapiens) (P04637 whole entry, looked up): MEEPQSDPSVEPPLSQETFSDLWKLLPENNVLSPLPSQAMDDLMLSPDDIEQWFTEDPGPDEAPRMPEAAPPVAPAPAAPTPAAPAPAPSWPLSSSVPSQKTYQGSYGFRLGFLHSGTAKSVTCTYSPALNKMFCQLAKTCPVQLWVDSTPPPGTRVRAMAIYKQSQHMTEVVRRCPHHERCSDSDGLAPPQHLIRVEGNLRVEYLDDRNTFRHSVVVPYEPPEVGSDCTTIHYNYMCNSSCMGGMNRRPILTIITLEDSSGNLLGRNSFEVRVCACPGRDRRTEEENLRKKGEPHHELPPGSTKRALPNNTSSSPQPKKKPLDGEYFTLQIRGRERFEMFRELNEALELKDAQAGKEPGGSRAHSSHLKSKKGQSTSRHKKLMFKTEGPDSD
Procedure, shortened: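 Transiently transfected HepG2 (multiple cis reporter transcription units); exposure 24 h; reporter RNA via RT-PCR, 6-FAM extension, 2 h HpaI digest at 37 C, CE detection; DMSO baseline.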

[18] = target: Nuclear receptor subfamily 1 group I member 2 (Homo sapiens) (UniProt O75469); assay: ATG_PXR_TRANS: Attagene TRANS-FACTORIAL HepG2 Assay for human Pregnane X Receptor (PXR) (AID 2283008; active = hit-call score of the fitted dose curve at least 0.9, where 1 is the maximum)
Sequence of Nuclear receptor subfamily 1 group I member 2 (Homo sapiens) (O75469 whole entry, looked up, the tested form may be a part): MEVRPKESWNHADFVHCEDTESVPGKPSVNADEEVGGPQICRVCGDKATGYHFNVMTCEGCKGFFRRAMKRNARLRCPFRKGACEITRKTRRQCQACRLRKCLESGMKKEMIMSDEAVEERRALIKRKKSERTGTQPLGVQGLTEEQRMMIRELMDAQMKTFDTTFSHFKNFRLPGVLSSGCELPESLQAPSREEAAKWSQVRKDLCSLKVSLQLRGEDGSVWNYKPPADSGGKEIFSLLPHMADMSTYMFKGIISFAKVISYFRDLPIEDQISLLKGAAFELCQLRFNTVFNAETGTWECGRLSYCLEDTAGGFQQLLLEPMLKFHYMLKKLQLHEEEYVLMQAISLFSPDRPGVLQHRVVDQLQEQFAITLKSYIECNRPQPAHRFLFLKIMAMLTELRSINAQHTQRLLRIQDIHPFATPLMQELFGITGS
Procedure, shortened: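 Transient HepG2 transfectants carrying multiplexed reporter transcription units; PXR activity read through a Gal4 chimera. 24 h exposure. RT-PCR/CE fluorescence; upward curve fit referenced to DMSO.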

[19] = ATG_XTT_Cytotoxicity: Cytotoxicity Assessment in the Attagene TRANS-FACTORIAL HepG2 Assay (AID 2283584; active = hit-call score of the fitted dose curve at least 0.9, where 1 is the maximum)
Procedure, shortened: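 HepG2 cells transiently transfected with GAL4-UAS multiple reporter units, dosed 24 h; cytotoxicity read by XTT as loss of signal versus DMSO baseline.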

[20] = ATG_TGFb_CIS: Attagene CIS-FACTORIAL HepG2 Assay for human Transforming Growth Factor (TGF) (AID 2282967); conditions: HepG2 Attagene CIS TGFb reporter, mRNA transcription; actives raise or lower the signal
Procedure, shortened: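 Bidirectional fitting relative to DMSO gave the endpoint. Underlying data: reporter mRNA from HepG2 cells carrying transiently transfected cis-regulated reporter constructs, harvested 24 h after dosing and analyzed by RT-PCR and capillary electrophoresis.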

Measured: AC50

c1ccc2c(c1)Oc1ccccc1S2
active: [2] 171 µM | [4] 173 µM | [13] 140 µM | [15] 146 µM
not listed: [20]
inactive: all other assays above

O=C(O)c1nc(Cl)c(Cl)c(Cl)c1Cl
active: [15] 15.3 µM
not listed: [3] | [9] | [17] | [19]
inactive: all other assays above

CCOC(=O)c1ccccc1
active: [2] 128 µM | [5] 61.9 µM
not listed: [10] | [19] | [20]
inactive: all other assays above

CC/C=C/CCO
not listed: [4] | [10] | [20]
inactive: all other assays above
